Data taken from the supplement of paper PMC12350171.
Structures can show the parent of a compound that is named as a salt.

These compounds were tested on Haemophilus parainfluenzae (assay: growth AUC normalised to DMSO control (fraction of control); higher = less growth inhibition, active = hit call of the paper). Conditions: 20 µM;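 active = AUC significantly below DMSO controls by Student t-fit with adjusted P under 0.01; inactive = not significantly reduced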.
Outline: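 For the AUC endpoint, growth curves were integrated by the trapezoidal rule up to the exponential-to-stationary transition and normalised to DMSO controls on the same plate. The curves came from OD578 readings taken hourly for 24 h, in three biological replicates. Pathogens had been passaged anaerobically twice and inoculated at an OD578 of 0.01 into pre-reduced mGAM plates carrying 20 μM compound and 1% DMSO, sealed with breathable membranes. Medium for Haemophilus parainfluenzae also contained hemin and NAD.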

Compound | growth AUC normalised to DMSO control
Nc1nc(N)c2nc(-c3ccccc3)c(N)nc2n1 [Triamterene] | 0.935 (inactive)
O=C1NCC2(CCN(CCc3ccccc3)CC2)O1 [Fenspiride hydrochloride] | 0.967 (inactive)
COc1cc2ncnc(Nc3ccc(F)c(Cl)c3)c2cc1OCCCN1CCOCC1 [Gefitinib] | 0.971 (inactive)
Clc1ccc(Cn2c(CN3CCCC3)nc3ccccc32)cc1 [Clemizole hydrochloride] | 0.982 (inactive)
CCCC(=O)Nc1ncnc2c1ncn2[C@@H]1O[C@@H]2COP(=O)(O)O[C@H]2[C@H]1OC(=O)CCC [Bucladesine sodium salt] | 1 (inactive)
CCOC(=O)Nc1ccc2c(c1)N(C(=O)CCN1CCOCC1)c1ccccc1S2 [Moricizine hydrochloride] | 0.998 (inactive)
CC(C)C(=O)c1c(C(C)C)nn2ccccc12 [Ibudilast] | 0.811 (inactive)
CNCCc1ccccn1 [Betahistine mesylate] | 0.962 (inactive)
CN(C)CCCSC(=N)N [Dimaprit dihydrochloride] | 1.01 (inactive)
CN1CCOC(c2ccccc2)c2ccccc2C1 (centres undefined) [Nefopam hydrochloride] | 1 (inactive)
CC(=O)OCC(CCn1cnc2cnc(N)nc21)COC(C)=O [Famciclovir] | 1.02 (inactive)
COc1ccc2c(c1)C(=O)N(CCc1ccc(S(=O)(=O)NC(=O)NC3CCCCC3)cc1)C(=O)C2(C)C [Gliquidone] | 0.998 (inactive)
C=CCOc1ccccc1OCC(O)CNC(C)C (centres undefined) [Oxprenolol hydrochloride] | 0.958 (inactive)
OCCOCCN1CCN(C2=Nc3ccccc3Sc3ccccc32)CC1 [Quetiapine hemifumarate] | 0.997 (inactive)
Nc1ccc(C(=O)NCC(=O)O)cc1 [Aminohippuric acid] | 1 (inactive)
CC(C)(Oc1ccc(C2CC2(Cl)Cl)cc1)C(=O)O (centres undefined) [Ciprofibrate] | 1.01 (inactive)
N=C(N)NS(=O)(=O)c1ccc(N)cc1 [Sulfaguanidine] | 1.04 (inactive)
COc1ccc2[nH]cc(CCNC(C)=O)c2c1 [Melatonin] | 0.966 (inactive)
Cc1c(N(C)CS(=O)(=O)O)c(=O)n(-c2ccccc2)n1C [Dipyrone sodium salt] | 1.02 (inactive)
CC(C)NCC(O)COc1cccc2[nH]ccc12 (centres undefined) [Pindolol] | 1.05 (inactive)

Compound | growth AUC normalised to DMSO control
C=C1c2c(Cl)ccc(O)c2C(O)=C2C(=O)[C@]3(O)C(O)=C(C(N)=O)C(=O)[C@@H](N(C)C)[C@@H]3[C@@H](O)[C@H]12.O=C(O)c1cc(S(=O)(=O)O)ccc1O [Meclocycline sulfosalicylate] | 0.0341 (active)
CCN1CCC[C@H]1CNC(=O)c1c(O)c(Cl)cc(Cl)c1OC [Raclopride] | 0.944 (inactive)
C[C@]12CC[C@@H]3c4ccc(O)cc4CC[C@H]3[C@@H]1CCC2=O [Estrone] | 0.966 (inactive)
CCOC(=O)[C@H](CCc1ccccc1)N[C@@H](C)C(=O)N1[C@H](C(=O)O)C[C@@H]2CCC[C@@H]21 [Ramipril] | 1.02 (inactive)
O=C(O)CCNC(=O)c1ccc(/N=N/c2ccc(O)c(C(=O)O)c2)cc1 [Balsalazide disodium salt] | 1.07 (inactive)
OCCN1CCN(CCCN2c3ccccc3C=Cc3ccccc32)CC1 [Opipramol dihydrochloride] | 0.911 (inactive)
O=c1[nH]c(=O)n([C@H]2C[C@H](O)[C@@H](CO)O2)cc1F [Floxuridine] | 0.0967 (active)
CC(CCc1ccc(O)cc1)NCCc1ccc(O)c(O)c1 (centres undefined) [Dobutamine hydrochloride] | 1.05 (inactive)
C[C@H]1[C@H](NC(=O)/C(=N\OC(C)(C)C(=O)O)c2csc(N)n2)C(=O)N1S(=O)(=O)O [Aztreonam] | 0.0582 (active)
NC1CCN(c2c(F)cc3c(=O)c(C(=O)O)cn(C4CC4)c3c2Cl)C1 (centres undefined) [Clinafloxacin] | 0.0486 (active)
CC[N+](CC)(CC(=O)Nc1c(C)cccc1C)Cc1ccccc1 [Denatonium benzoate] | 1.05 (inactive)
Clc1ccc(Nc2nnc(Cc3ccncc3)c3ccccc23)cc1 [Vatalanib] | 1.04 (inactive)
CC(CN(C)C)C(C)(O)Cc1ccc(Cl)cc1 (centres undefined) [Clobutinol hydrochloride] | 0.963 (inactive)
COc1cc([S+](C)[O-])ccc1-c1nc2cccnc2[nH]1 (centres undefined) [Sulmazole] | 1 (inactive)
CCOC(=O)[N-]c1c[n+](N2CCOCC2)no1 [Molsidomine] | 1.03 (inactive)
O=C1Cc2cc(CCN3CCN(c4nsc5ccccc45)CC3)c(Cl)cc2N1 [Ziprasidone  hydrochloride monohydrate] | 1.03 (inactive)
CN[C@@H]1[C@H](O[C@H]2[C@H](O[C@H]3[C@H](O)[C@@H](O)[C@H](N=C(N)N)[C@@H](O)[C@@H]3N=C(N)N)O[C@@H](C)[C@]2(O)C=O)O[C@@H](CO)[C@H](O)[C@H]1O [Streptomycin sulfate] | 0.633 (active)
CS(=O)(=O)Nc1ccc([N+](=O)[O-])cc1Oc1ccccc1 [Nimesulide] | 0.982 (inactive)
CCN(Cc1ccncc1)C(=O)C(CO)c1ccccc1 (centres undefined) [Tropicamide] | 0.816 (inactive)
